Results published in PubChem BioAssay (EPA / NIEHS).
Inconclusive results are not listed. The source holds several records for some structures; these can differ, active in one and inactive in another. Active and inactive are the calls of the source. Rule for the calls, unless noted: active = hit-call score of the fitted dose curve at least 0.9, where 1 is the maximum; inactive = score below 0.9.

Assays:
[1] = CCTE_Simmons_MITO_inhib_resp_rate: CCTE's HepG2 Seahorse XF Respirometric Screening Assay at Inhibited Respiratory State [full ETC block], Simmons Lab (AID 2284006); conditions: actives raise or lower the signal
Summary of the method: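 Test chemicals at seven final concentrations (125 nM–100 uM) in three biological replicates, with DMSO as vehicle. HepG2 oxygen consumption was then tracked on a Seahorse XF96 for 72 min through FCCP and rotenone/antimycin A phases, with the inhibited-phase rate as the endpoint.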

[2] = CCTE_Shafer_MEA_acute_spike_number: CCTE's Neural Acute Assay for Total Number of Spikes, Shafer Lab (AID 2284008);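 for AC50: curve fitted for decrease in spike count so AC50 reflects inhibitors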
Summary of the method: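 Primary rat cortical neurons on 16-electrode MEA wells; on DIV 13 or 15, 40-min baseline then 40-min recording with compound (0.03-40 uM) at 37 C. Spikes detected at 8x rms noise; percent change versus baseline, DMSO as negative control.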

[3] = CCTE_Harrill_HTTr_Viability_MCF7: CCTE's 6-hour Cell Viability Assessment for the High-Throughput Transcriptomics (HTTr) Platform, in MCF-7 cells cultured in DMEM + 10% fetal bovine serum, Harrill Lab (AID 2284010)
Summary of the method: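 Eight-point concentration series, six-hour exposure. Propidium iodide exclusion imaged to assess membrane integrity as a cytotoxicity readout; bidirectional fitting was done with DMSO as negative control and activity baseline.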

[4] = CCTE_Harrill_HTTr_Apoptosis_MCF7: CCTE's 6-hour Apoptosis Assessment for the High-Throughput Transcriptomics (HTTr) Platform, in MCF-7 cells cultured in DMEM + 10% fetal bovine serum, Harrill Lab (AID 2284011)
Summary of the method: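 MCF-7 cells in DMEM + 10% fetal bovine serum were exposed to chemicals for 6 hours over an eight-point dilution series. Caspase-3/7 activation was imaged by high content imaging with CellEvent Caspase 3/7 Green; bidirectional fitting used DMSO as baseline.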

[5] = CCTE_Harrill_HTTr_CellCount_MCF7: CCTE's Cell Proliferation Assessment for the High-Throughput Transcriptomics (HTTr) Platform, Harrill Lab (AID 2284012; active = hit-call score of the fitted dose curve at least 0.9, where 1 is the maximum;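 note: count of Hoechst-stained nuclei per well by high-content imaging in MCF-7 cells; cells exposed to compound for six hours; intended direction is loss of nuclei count meaning fewer cells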)
Summary of the method: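 For this full-screen endpoint, MCF-7 cultures received eight compound dilutions for six hours. Well nuclei counts from Hoechst imaging were analyzed relative to DMSO.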

[6] = CCTE_Shafer_MEA_acute_burst_number: CCTE's Neural Acute Assay for Single-Electrode Bursts, Shafer Lab (AID 2284013)
Summary of the method: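 Burst totals were derived with adaptive spike detection (8x rms threshold) on filtered signals from rat cortical cultures; change relative to pre-treatment baseline after 40-min compound exposure (0.03-40 uM) was fitted in the negative direction against DMSO.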

[7] = CCTE_Shafer_MEA_acute_per_burst_spike_number_mean: CCTE's Neural Acute Assay for Average Number of Spikes Per Burst, Shafer Lab (AID 2284015);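 note: hits are decreases in mean spikes per burst versus baseline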
Summary of the method: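 Read-out: percent change in mean spikes per burst, each well's post-exposure 40-min recording versus its own 40-min baseline. Rat cortical cultures, DIV 13 or 15, compounds 0.03-40 uM; DMSO is negative control, loss-of-signal fitting.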

[8] = CCTE_Shafer_MEA_acute_interburst_interval_mean: CCTE's Neural Acute Assay for Mean Interburst Interval, Shafer Lab (AID 2284016);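 note: percent change of mean interburst interval versus each well's own pre-dose baseline; curves fitted for decrease in interburst interval relative to DMSO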
Summary of the method: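 Rat cortical cultures, DIV 13/15; 20 min equilibration, 40 min baseline, compound 0.03-40 uM, 40 min re-recording, 37 C. Spikes detected at 8x rms noise (300-5000 Hz band-pass). Endpoint: % change in interburst interval, fitted in loss direction vs DMSO.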

[9] = CCTE_Simmons_MITO_viability: CellTiter-Glo Viability Assessment for CCTE's HepG2 Seahorse XF Respirometric Screening Assay [post-hoc], Simmons Lab (AID 2284007; active = hit-call score of the fitted dose curve at least 0.9, where 1 is the maximum;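 for AC50: cells exposed to chemical for 90 min before the ATP read; actives lower ATP signal relative to DMSO baseline meaning reduced viability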)
Summary of the method: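 Post-hoc viability check on the HepG2 respirometry plates: luciferase-based ATP signal measured once, after 90 min compound exposure spanning 125 nM–100 uM final. Activity was referenced to DMSO as baseline.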

[10] = CCTE_Shafer_MEA_acute_burst_duration_mean: CCTE's Neural Acute Assay for Mean Burst Duration, Shafer Lab (AID 2284014);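 note: hits are decreases in mean burst duration relative to DMSO controls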
Summary of the method: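 Acute exposure of mature rat cortical networks (DIV 13 or 15) grown on microelectrode arrays to 0.03-40 uM compound. Mean burst duration compared with the 40-min pre-dose baseline over a 40-min post-dose recording at 37 C.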

Measured: AC50

CC(C)(c1ccc(O)cc1)c1ccc(O)cc1
active: [2] 5.7 µM | [6] 6.17 µM
not listed: [9] | [10]
inactive: all other assays above

N#CSCSc1nc2ccccc2s1
active: [7] 20 µM
inactive: all other assays above

C=CCOC(Cn1ccnc1)c1ccc(Cl)cc1Cl (stereo unspecified)
active: [2] 6.09 µM | [6] 3.97 µM
inactive: all other assays above

CC1(C)C(C=C(Cl)Cl)C1C(=O)OCc1cccc(Oc2ccccc2)c1 (stereo unspecified)
inactive: [2] | [3] | [4] | [6] | [10] | [8]

CC(C)(C)[C@@H](O)[C@@H](Cc1ccc(Cl)cc1)n1cncn1
active: [10] 25.1 µM
not listed: [1] | [9]
inactive: all other assays above

O=C(O)C1(C(=O)Nc2ccc(Cl)cc2Cl)CC1
inactive: [1] | [3] | [4] | [5]
active: [9] 29.3 µM

CCOC(=O)NCCOc1ccc(Oc2ccccc2)cc1
inactive: [1] | [9] | [3] | [4]

O=C(Nc1ccc([N+](=O)[O-])cc1Cl)c1cc(Cl)ccc1O
inactive: [3] | [4]
active: [1] 1.36 µM | [2] 0.115 µM | [6] 0.0944 µM | [10] 0.621 µM | [7] 0.292 µM | [8] 0.183 µM

CC(C)CCCCCCc1ccc(O)cc1
active: [2] 6.02 µM | [6] 6.34 µM | [8] 7.29 µM
inactive: all other assays above

CCCN(CCC)c1c([N+](=O)[O-])cc(C(F)(F)F)c(N)c1[N+](=O)[O-]
active: [3] 68.1 µM
not listed: [1] | [9]
inactive: all other assays above

CC(=O)[C@H]1CC[C@H]2[C@@H]3CCC4=CC(=O)CC[C@]4(C)[C@H]3CC[C@]12C
inactive: [1] | [9] | [3] | [4] | [5]

CSC(=O)c1cccc2nnsc12
not listed: [1] | [5] | [9]
inactive: all other assays above

O=C(c1ccc(O)cc1O)c1ccc(O)cc1O
not listed: [5]
inactive: all other assays above

COC(=O)c1ccccc1C(=O)O
not listed: [1] | [9]
inactive: all other assays above

OB(O)O
not listed: [1] | [9]
inactive: all other assays above

CCCCC(CC)CN1C(=O)C2C3C=CC(C3)C2C1=O (stereo unspecified)
active: [2] 30.1 µM
not listed: [5]
inactive: all other assays above

Cc1nn(C)c(Oc2ccccc2)c1C=NOCc1ccc(C(=O)OC(C)(C)C)cc1
active: [9] 2.81 µM | [2] 0.00424 µM | [6] 0.003 µM | [7] 3.08 µM | [8] 0.003 µM
inactive: [1] | [9] | [3] | [4] | [5] | [10]

O=C(O)c1ccccc1
not listed: [1] | [9]
inactive: all other assays above

N[C@@H](Cc1cc(I)c(Oc2ccc(O)c(I)c2)c(I)c1)C(=O)O
inactive: [1] | [3] | [4]

CCCCOC(=O)[C@@H](C)Oc1ccc(Oc2ccc(C(F)(F)F)cn2)cc1
inactive: [1] | [9] | [3] | [4] | [5]

O=C(c1ccccc1)C1CCCCC1
inactive: [2] | [6] | [10] | [7] | [8]

CCCCC(CC)COC(=O)c1ccccc1C(=O)O (stereo unspecified)
inactive: [1] | [9] | [3] | [4]

C[C@]12C[C@H](O)[C@H]3[C@@H](CCC4=CC(=O)CC[C@@]43C)[C@@H]1CC[C@@H]2C(=O)CO
inactive: [9] | [3] | [4] | [5]

CCCCOC(=O)C(C)Oc1ccc(Oc2ccc(C(F)(F)F)cn2)cc1 (stereo unspecified)
inactive: [1] | [9] | [3] | [4]

Oc1ccc(C(c2ccc(O)cc2)C(Cl)(Cl)Cl)cc1
active: [2] 4.04 µM | [6] 2.22 µM | [8] 7.4 µM
not listed: [9]
inactive: all other assays above

C#CCOC(=O)[C@@H](C)Oc1ccc(Oc2ncc(Cl)cc2F)cc1
not listed: [1] | [5] | [9]
inactive: all other assays above

CCNc1nc(N)nc(Cl)n1
not listed: [1] | [5] | [9]
inactive: all other assays above

CCCN(CCC)C(=O)SCC
inactive: [3] | [4] | [5]

C#C[C@]1(O)CC[C@H]2[C@@H]3CCC4=CC(=O)CC[C@@H]4[C@H]3CC[C@@]21CC
inactive: [3] | [4] | [5]

c1ccc2[nH]c(-c3cscn3)nc2c1
inactive: [3] | [4] | [5]

CC(=O)S[C@@H]1CC2=CC(=O)CC[C@]2(C)[C@H]2CC[C@@]3(C)[C@@H](CC[C@@]34CCC(=O)O4)[C@H]12
inactive: [3] | [4] | [5]

S=C(S)NCCNC(=S)S.[Mn+2].[S-]C([S-])=NCCN=C([S-])[S-].[Zn+2]
inactive: [3] | [4] | [5]

CCOC(=O)c1ccc(O)cc1
inactive: [3] | [4] | [5]

CCOC(=O)C(C)Oc1ccc(Oc2nc3ccc(Cl)cc3o2)cc1 (stereo unspecified)
inactive: [3] | [4]

CCCCCCC(C)OC(=O)COc1nc(F)c(Cl)c(N)c1Cl (stereo unspecified)
inactive: [3] | [4]

CN(C)C(=O)Nc1ccc(Cl)c(Cl)c1
inactive: [3] | [4] | [5]

CCCCCOC(=O)COc1cc(N2C(=O)C3=C(CCCC3)C2=O)c(F)cc1Cl
inactive: [3] | [4] | [5]

CCN(CC)C(=O)c1cccc(C)c1
inactive: [3] | [4] | [5]

CCCCOCCOCCOCc1cc2c(cc1CCC)OCO2
inactive: [3] | [4]

COCCO
inactive: [3] | [4]

COC(=O)c1ccc(I)cc1S(=O)(=O)NC(=O)Nc1nc(C)nc(OC)n1
inactive: [3] | [4]

CCC(O)=C1C(=O)CC(C(=O)O)CC1=O (stereo unspecified)
inactive: [3] | [4]

c1ccc(Nc2ccccc2)cc1
inactive: [3] | [4]

CCOC(=O)COc1cc(-n2ncc(C(F)(F)F)c(C)c2=O)c(F)cc1Cl
inactive: [3] | [4] | [5]

C[C@]12CC[C@@H]3c4ccc(O)cc4C[C@@H](CCCCCCCCCS(=O)CCCC(F)(F)C(F)(F)F)[C@H]3[C@@H]1CC[C@@H]2O (stereo partly specified)
inactive: [3] | [4]

S=C([S-])NCCNC(=S)[S-].[Mn+2]
inactive: [3] | [4] | [5]

CCSC(=O)N(CC(C)C)CC(C)C
inactive: [3] | [4]

CCOC(=O)C(C)Oc1ccc(Oc2cnc3cc(Cl)ccc3n2)cc1 (stereo unspecified)
inactive: [3] | [4]

CCC(C)OC(=O)N1CCCCC1CCO (stereo unspecified)
inactive: [3] | [4]

COC(=O)CSc1cc(N=c2sc(=O)n3n2CCCC3)c(F)cc1Cl
inactive: [3] | [4]

CCN(Cc1c(F)cccc1Cl)c1c([N+](=O)[O-])cc(C(F)(F)F)cc1[N+](=O)[O-]
inactive: [3] | [4]

CCCOC(=O)c1ccc(C(=O)OCCC)nc1
inactive: [3] | [4] | [5]

COc1c(Cl)ccc(Cl)c1C(=O)O
inactive: [3] | [4]

CCCOC(=O)NCCCN(C)C
inactive: [3] | [4]
